# How the values were obtained:
# Experiment in all cases: DAPPL (digital affinity profiling via proximity ligation, sequencing); 10 mM Tris-HCl pH 7.5, 50 mM NaCl, 1 mM DTT, 4% glycerol, room temperature, 30 min; GST-TFs on glutathione beads, 16-mer random dsDNA library, 0.1% formaldehyde crosslink after washing; high values mean tight binding
# Conditions in all cases: protein: recombinant; tags: N-terminal GST; dsDNA, one strand shown
# GABPA = biological target: T1, GABPA (Homo sapiens, UniProt Q06546 1-454)
# T1 sequence: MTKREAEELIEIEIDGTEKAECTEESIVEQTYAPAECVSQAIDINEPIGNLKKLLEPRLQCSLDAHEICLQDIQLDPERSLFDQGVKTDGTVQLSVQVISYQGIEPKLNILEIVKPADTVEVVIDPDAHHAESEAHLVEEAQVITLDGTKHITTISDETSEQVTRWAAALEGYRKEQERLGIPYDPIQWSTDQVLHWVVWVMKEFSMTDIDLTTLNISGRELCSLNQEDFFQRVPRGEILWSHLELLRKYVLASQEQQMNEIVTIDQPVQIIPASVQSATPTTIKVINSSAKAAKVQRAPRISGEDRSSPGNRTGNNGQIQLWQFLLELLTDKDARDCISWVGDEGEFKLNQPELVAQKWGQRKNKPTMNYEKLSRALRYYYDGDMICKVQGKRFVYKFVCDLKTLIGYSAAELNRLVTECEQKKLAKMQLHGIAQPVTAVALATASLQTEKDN
# Method in brief: (§1)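 Yeast served to express human transcription factors as GST fusions, which were then captured on glutathione beads and labelled with DNA barcodes. Pooled with a tag-only sample, they were incubated with 200 nmole of a 16-mer random double-stranded DNA library for 30 min at room temperature in Tris/NaCl/DTT/glycerol buffer, washed, crosslinked with 0.1% formaldehyde, ligated by proximity, amplified by PCR and sequenced. Dividing each hexamer's read frequency for a factor by its frequency for the tag-only sample gives the binding signal.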
# ELF1 = ELF1 (Homo sapiens, UniProt P32519 1-619)
# Sequence of ELF1 (P32519 whole entry): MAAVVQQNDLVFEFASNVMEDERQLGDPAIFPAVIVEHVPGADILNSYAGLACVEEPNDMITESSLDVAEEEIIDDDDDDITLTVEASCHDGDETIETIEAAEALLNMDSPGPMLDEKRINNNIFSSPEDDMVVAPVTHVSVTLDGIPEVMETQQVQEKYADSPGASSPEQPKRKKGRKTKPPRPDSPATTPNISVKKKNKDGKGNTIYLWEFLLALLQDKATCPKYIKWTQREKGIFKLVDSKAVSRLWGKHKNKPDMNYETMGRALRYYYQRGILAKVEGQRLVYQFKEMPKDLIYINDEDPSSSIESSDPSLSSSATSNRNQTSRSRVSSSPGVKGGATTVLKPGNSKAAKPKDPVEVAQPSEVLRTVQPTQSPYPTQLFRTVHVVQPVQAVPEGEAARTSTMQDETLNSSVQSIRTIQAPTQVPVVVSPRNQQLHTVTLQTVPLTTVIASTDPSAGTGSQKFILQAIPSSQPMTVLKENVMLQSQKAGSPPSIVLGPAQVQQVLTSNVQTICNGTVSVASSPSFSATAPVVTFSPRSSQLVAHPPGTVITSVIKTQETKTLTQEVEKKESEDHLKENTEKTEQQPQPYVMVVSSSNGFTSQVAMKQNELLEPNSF
# Method in brief: as §1
# FEV = biological target: T2, FEV (Homo sapiens, UniProt Q99581 1-238)
# T2 sequence: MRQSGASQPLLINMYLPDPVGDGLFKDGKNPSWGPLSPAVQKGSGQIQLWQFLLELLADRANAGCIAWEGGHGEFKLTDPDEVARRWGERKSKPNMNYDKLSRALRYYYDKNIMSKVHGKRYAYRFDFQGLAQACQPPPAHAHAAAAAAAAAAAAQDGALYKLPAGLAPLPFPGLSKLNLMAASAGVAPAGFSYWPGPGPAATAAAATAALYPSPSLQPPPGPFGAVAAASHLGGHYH
# Method in brief: as §1
# ETV3 = biological target: T3, ETV3 (Homo sapiens, UniProt P41162-2 1-143)
# T3 sequence: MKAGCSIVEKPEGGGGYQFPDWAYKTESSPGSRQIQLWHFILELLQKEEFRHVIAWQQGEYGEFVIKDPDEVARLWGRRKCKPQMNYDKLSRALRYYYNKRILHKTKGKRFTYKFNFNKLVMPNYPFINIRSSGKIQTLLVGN
# Method in brief: as §1
# ERG = biological target: T4, ERG (Homo sapiens, UniProt P11308 1-479)
# T4 sequence: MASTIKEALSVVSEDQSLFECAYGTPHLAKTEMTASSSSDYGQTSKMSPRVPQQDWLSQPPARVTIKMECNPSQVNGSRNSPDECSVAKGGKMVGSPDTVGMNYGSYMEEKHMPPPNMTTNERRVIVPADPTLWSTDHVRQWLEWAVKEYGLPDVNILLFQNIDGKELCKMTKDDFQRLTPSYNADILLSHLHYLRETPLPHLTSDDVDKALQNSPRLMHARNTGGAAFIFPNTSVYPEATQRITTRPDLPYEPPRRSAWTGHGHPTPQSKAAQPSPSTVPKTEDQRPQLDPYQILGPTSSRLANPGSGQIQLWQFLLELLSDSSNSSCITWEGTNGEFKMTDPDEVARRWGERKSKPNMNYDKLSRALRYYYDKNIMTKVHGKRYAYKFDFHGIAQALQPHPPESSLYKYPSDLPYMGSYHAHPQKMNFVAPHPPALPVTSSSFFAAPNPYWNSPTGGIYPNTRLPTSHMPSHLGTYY
# Method in brief: as §1
# SPIB = SPIB (Homo sapiens, UniProt Q01892 1-262)
# Sequence of SPIB (Q01892 whole entry): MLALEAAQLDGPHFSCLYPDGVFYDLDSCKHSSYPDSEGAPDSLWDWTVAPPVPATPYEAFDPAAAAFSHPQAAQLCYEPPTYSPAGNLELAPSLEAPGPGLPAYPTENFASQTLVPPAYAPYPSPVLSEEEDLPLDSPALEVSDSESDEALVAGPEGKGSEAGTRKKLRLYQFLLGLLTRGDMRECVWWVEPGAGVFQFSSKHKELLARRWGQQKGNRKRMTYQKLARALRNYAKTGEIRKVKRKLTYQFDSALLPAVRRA
# Method in brief: as §1
# ELK3 = biological target: T5, ELK3 (Homo sapiens, UniProt P41970 1-407)
# T5 sequence: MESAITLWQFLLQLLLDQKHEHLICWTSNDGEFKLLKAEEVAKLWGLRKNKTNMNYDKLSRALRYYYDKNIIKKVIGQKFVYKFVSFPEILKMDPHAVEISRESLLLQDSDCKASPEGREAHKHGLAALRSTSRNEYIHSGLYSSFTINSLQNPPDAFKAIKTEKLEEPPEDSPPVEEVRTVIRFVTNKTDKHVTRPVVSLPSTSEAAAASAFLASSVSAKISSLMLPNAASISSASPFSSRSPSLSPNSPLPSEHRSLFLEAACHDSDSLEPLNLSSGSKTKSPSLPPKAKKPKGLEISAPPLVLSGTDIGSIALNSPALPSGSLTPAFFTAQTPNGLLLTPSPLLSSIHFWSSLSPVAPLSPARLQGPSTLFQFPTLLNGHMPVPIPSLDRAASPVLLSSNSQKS
# Method in brief: as §1
# ERF = biological target: T6, ERF (Homo sapiens, UniProt P50548 1-548)
# T6 sequence: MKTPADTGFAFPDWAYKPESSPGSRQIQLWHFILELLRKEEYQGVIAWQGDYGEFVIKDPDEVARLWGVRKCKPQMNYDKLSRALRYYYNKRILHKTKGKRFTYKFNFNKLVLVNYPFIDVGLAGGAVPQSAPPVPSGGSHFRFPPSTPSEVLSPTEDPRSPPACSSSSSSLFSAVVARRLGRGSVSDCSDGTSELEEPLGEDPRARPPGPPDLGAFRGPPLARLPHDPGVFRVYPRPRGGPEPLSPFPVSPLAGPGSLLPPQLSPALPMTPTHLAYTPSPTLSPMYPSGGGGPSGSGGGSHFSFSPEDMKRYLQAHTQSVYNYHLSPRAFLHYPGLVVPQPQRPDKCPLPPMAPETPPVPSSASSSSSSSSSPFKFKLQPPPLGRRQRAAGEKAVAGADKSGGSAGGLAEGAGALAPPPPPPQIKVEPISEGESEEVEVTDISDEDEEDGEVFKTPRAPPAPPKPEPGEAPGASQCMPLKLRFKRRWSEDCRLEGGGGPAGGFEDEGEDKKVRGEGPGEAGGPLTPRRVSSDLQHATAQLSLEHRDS
# Method in brief: as §1
# ETV3L = biological target: T7, ETV3L (Homo sapiens, UniProt Q6ZN32 1-361)
# T7 sequence: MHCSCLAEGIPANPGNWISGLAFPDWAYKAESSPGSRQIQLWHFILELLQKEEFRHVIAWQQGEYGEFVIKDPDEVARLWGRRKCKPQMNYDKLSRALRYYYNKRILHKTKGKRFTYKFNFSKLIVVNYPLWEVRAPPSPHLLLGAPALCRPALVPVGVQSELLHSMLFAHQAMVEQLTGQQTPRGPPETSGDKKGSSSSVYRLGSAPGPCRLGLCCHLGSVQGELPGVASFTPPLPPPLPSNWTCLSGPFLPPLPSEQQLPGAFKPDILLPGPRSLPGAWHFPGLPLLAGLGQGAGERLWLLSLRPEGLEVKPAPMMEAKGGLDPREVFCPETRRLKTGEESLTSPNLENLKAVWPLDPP
# Method in brief: as §1
# ETS2 = biological target: T8, ETS2 (Homo sapiens, UniProt P15036 1-469)
# T8 sequence: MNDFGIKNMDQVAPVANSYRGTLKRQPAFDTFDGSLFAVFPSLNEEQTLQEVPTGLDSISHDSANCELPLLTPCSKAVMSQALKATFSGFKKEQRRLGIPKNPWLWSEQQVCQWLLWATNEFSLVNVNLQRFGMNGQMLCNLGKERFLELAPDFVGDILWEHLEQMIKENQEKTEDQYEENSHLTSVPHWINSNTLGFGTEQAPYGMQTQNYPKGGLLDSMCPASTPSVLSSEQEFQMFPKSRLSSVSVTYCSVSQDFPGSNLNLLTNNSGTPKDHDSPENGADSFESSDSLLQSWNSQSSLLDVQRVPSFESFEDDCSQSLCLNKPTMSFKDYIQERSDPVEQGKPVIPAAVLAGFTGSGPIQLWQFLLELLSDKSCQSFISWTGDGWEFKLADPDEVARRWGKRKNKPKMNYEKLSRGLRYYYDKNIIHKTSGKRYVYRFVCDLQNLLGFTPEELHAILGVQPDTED
# Method in brief: as §1
# ETV7 = biological target: T9, ETV7 (Homo sapiens, UniProt Q9Y603 1-341)
# T9 sequence: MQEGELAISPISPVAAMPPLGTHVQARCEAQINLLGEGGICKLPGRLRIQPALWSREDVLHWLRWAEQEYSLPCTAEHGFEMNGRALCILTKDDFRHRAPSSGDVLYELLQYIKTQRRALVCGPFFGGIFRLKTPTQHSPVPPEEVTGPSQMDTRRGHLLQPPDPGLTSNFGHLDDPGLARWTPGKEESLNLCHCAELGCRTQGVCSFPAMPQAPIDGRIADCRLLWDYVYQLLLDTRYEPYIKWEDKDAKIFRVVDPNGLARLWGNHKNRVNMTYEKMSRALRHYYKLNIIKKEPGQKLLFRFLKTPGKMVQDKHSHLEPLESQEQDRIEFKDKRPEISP
# Method in brief: as §1
# SPDEF = biological target: T10, SPDEF (Homo sapiens, UniProt O95238 1-335)
# T10 sequence: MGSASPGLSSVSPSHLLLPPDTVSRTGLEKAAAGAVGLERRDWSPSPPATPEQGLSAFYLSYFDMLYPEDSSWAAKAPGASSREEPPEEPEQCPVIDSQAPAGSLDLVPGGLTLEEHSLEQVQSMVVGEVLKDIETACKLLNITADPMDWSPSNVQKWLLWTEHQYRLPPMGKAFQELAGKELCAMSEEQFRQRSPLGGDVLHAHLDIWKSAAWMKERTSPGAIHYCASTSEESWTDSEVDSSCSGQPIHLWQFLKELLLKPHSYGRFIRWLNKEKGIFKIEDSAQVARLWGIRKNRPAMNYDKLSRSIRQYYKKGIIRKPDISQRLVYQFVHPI
# Method in brief: as §1
# ETV1 = ETV1 (Homo sapiens, UniProt P50549 1-477)
# Sequence of ETV1 (P50549 whole entry): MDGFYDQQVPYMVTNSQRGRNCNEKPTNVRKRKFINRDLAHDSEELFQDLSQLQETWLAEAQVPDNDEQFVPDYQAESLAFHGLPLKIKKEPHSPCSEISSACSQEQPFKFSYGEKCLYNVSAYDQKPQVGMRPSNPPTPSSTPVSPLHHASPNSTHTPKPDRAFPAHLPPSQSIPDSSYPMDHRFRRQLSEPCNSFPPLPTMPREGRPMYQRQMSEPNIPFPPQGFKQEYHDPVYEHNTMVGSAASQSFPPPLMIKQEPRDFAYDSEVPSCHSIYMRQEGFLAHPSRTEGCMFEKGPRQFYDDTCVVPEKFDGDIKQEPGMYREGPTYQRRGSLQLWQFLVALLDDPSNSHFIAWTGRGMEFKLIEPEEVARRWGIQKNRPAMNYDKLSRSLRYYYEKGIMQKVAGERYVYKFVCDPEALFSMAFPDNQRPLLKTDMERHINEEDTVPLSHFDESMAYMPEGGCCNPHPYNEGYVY
# Method in brief: as §1
sequence,measurement,setting,value
AGGACT,binding signal,GABPA,"1.05 fold enrichment (6-mer frequency, TF over GST control)"
same,binding signal,ELF1,"1 fold enrichment (6-mer frequency, TF over GST control)"
same,binding signal,FEV,"1.01 fold enrichment (6-mer frequency, TF over GST control)"
same,binding signal,ETV3,"1.06 fold enrichment (6-mer frequency, TF over GST control)"
AAGACA,binding signal,ERG,"1 fold enrichment (6-mer frequency, TF over GST control)"
same,binding signal,SPIB,"1.02 fold enrichment (6-mer frequency, TF over GST control)"
same,binding signal,ELK3,"1.01 fold enrichment (6-mer frequency, TF over GST control)"
same,binding signal,ERF,"1.07 fold enrichment (6-mer frequency, TF over GST control)"
same,binding signal,ETV3L,"1.01 fold enrichment (6-mer frequency, TF over GST control)"
same,binding signal,ETS2,"1.01 fold enrichment (6-mer frequency, TF over GST control)"
same,binding signal,ETV7,"1.04 fold enrichment (6-mer frequency, TF over GST control)"
TGTAGT,binding signal,SPDEF,"1.03 fold enrichment (6-mer frequency, TF over GST control)"
GGGCTG,binding signal,GABPA,"1.03 fold enrichment (6-mer frequency, TF over GST control)"
same,binding signal,ERF,"1.03 fold enrichment (6-mer frequency, TF over GST control)"
same,binding signal,ETV3L,"1.03 fold enrichment (6-mer frequency, TF over GST control)"
same,binding signal,ETV7,"1.05 fold enrichment (6-mer frequency, TF over GST control)"
ATAGAG,binding signal,ERF,"1.01 fold enrichment (6-mer frequency, TF over GST control)"
GGTTGC,binding signal,SPIB,"1 fold enrichment (6-mer frequency, TF over GST control)"
same,binding signal,ETV3L,"1.01 fold enrichment (6-mer frequency, TF over GST control)"
CGCGGT,binding signal,ETV1,"1.03 fold enrichment (6-mer frequency, TF over GST control)"

# Reference: article PMC7862700, “An all-to-all approach to the identification of sequence-specific readers for epigenetic DNA modifications on cytosine”
